Source: PubChem
TIM10 inh = growth inhibitors of TIM10 yeast strain; 330,000 tested, 1.4% active; S. cerevisiae TIM10 strain growth, BacTiter-Glo luminescence, 24 h; inhibition, % at 10 µM;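 active = inhibition of 40% or more at the single tested concentration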;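 also: wild-type TIM10 isogenic control strain grown at permissive 25 °C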
tim23-1 inh = growth inhibitors of tim23-1 mutant yeast; 330,000 tested, 1.3% active; inhibition, % at 20 µM; AID 463212; S. cerevisiae tim23-1 growth, BacTiter-Glo luminescence, 24 h;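 active = growth inhibition of the mutant yeast at or above 50%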;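 also: temperature-sensitive mutant grown at 25 °C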
SKKanGAS inh = inhibitors of SKKanGAS S. pyogenes growth in kanamycin (SK-promoter or general growth effect); BacTiter-Glo, 6 h; inhibition, % at 7.5 µM; 300,000 tested, 1.3% active;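 active = mean replicate score, as percent of positive control median, at least 50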;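 also: strain carries kanamycin resistance gene driven by streptokinase promoter and grows in 40 µg/ml kanamycin; loss of luminescence reflects streptokinase promoter inhibition or plain growth inhibition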
tim10-1 inh = inhibits growth of tim10-1 mutant yeast | S. cerevisiae tim10-1 ts strain growth, BacTiter-Glo, 24 h | inhibition, % at 20 µM | 330,000 tested, 2.2% active;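 active = inhibition of at least 40%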;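 also: mutant grown at 25 °C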
PfHsp90 yeast 2 = reduces growth (ATP signal) of yeast expressing P. falciparum Hsp90 | S. cerevisiae expressing PfHsp90, BacTiter-Glo ATP, 48 h; yeast lacking PDR1 and PDR3 efflux regulators | inhibition, % at 9.4 µM | 310,000 tested, 0.32% active;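 active = every replicate shows inhibition above about 80%, whatever the replicate mean, limit read from the data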
V-ATPase pH = yeast V-ATPase proton transport regulation by pHLuorin | response, % at 10 µM | 350,000 tested, 0.37% active | S. cerevisiae, pHLuorin cytosolic pH fluorescence; in the data active = response mostly above about 7.3%, no sharp cut-off; inactive = mostly below about 5.4%; also: actives read high
tim10-1 conf = confirmation of tim10-1 mutant yeast growth inhibitors; shares compounds with tim10-1 inh; 7,400 tested, 56% active; inhibition, % at 20 µM; AID 463213; S. cerevisiae tim10-1 ts strain growth, BacTiter-Glo, 24 h;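 active = inhibition of yeast growth at or above a set limit in either of two repeat tests at 20 µM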;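 also: tim10-1 mutant grown at permissive 25 °C to find synthetic lethal compounds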
Large screens that a line does not name were inactive (follow-up assays come after a bar, where shown). In the library only some 4.6% were active in any assay of this set; here they are far more common.

Cc1cc(C)cc(NC(=O)c2cc(S(=O)(=O)NCc3ccco3)ccc2F)c1	tim10-1 inh 46 | tim10-1 conf 40
CCn1cc(CNCc2cn(C)nc2-c2ccc(C3CCCCC3)cc2)cn1	none (no result: TIM10 inh, tim23-1 inh, tim10-1 inh)
CC(NC(=S)Nc1ccc(S(=O)(=O)N2CCOCC2)cc1)C1CC2CCC1C2 (stereo not drawn)	tim10-1 inh 49 | tim10-1 conf 43
COc1ccc(C(O)P(=O)(OCCC(C)C)c2ccc(N(C)C)cc2)cc1 (stereo not drawn)	none
CCOC(=O)CCc1c(C)nc(-n2[nH]c(C)c(CCO)c2=O)[nH]c1=O	none
CSc1ccc(/C=N/NC(=O)CNc2ccc3ccccc3c2)cc1	tim10-1 inh 46 | tim10-1 conf 43
O=C(Nc1cc(SCCO)cc([N+](=O)[O-])c1)c1ccc(Br)o1	none
CCCCCCSc1ccc([C@@H]2[C@@H]3C(=O)N(C)C(=O)[C@@H]3[C@]3(C(=O)OC)CCCCN23)cc1	none (no result: SKKanGAS inh)
CC(c1cccs1)N(C(=O)Nc1ccccc1)C1CCCCC1 (stereo not drawn)	none
Oc1ccc(/C=N/Nc2ncc(Cl)cc2Cl)cc1	tim10-1 inh 45 | tim10-1 conf inactive
COc1ccc(-n2ncc3c2CC(C)(C)CC3NC(=O)c2oc(C)cc2C)cc1 (stereo not drawn)	tim10-1 inh 44 | tim10-1 conf inactive
Nc1nc(NCc2ccco2)nc(N2CCCC2)c1[N+](=O)[O-]	none
COc1cc2ccc(C(=O)O)cc2cc1OC	none (no result: TIM10 inh, tim23-1 inh, SKKanGAS inh, tim10-1 inh, PfHsp90 yeast 2)
O=C(NCc1ccco1)c1ccccc1F	none
CC(C)c1ccccc1NC(=O)COC(=O)CCN1C(=O)/C(=C\C=C\c2ccccc2)SC1=S	none
Cc1c(NCc2cc(Cl)ccc2O)c(=O)n(-c2ccccc2)n1C	none
CCOC(=O)c1nnc(-c2ccc(C)cc2)nc1Oc1ccc(Cl)cc1Cl	tim10-1 inh 50 | tim10-1 conf 31
COc1ccc(N(C(=O)CCl)C(C(=O)NC2CCCCC2)c2cccnc2)cc1 (stereo not drawn)	tim10-1 inh 41, V-ATPase pH 15 | tim10-1 conf 32
Cc1ccc(-c2cc(-c3ccccc3)nc(N/N=C/c3cccnc3)n2)cc1	tim10-1 inh 44 (no result: SKKanGAS inh) | tim10-1 conf inactive
COc1ccccc1N=Cc1nc(-c2ccccc2)oc1OC(C)=O	tim10-1 inh 52.1 | tim10-1 conf inactive
O=c1[nH]c2cc3ccccc3cc2nc1C(F)(F)F	tim10-1 inh 42 | tim10-1 conf inactive
CN1CCN(c2ccccc2NC(=O)c2ccc(Br)o2)CC1	none
Cc1cc(C)n(C(=O)/C(C#N)=N/Nc2cc(Cl)cc(Cl)c2)n1	SKKanGAS inh 90, tim10-1 inh 47 | tim10-1 conf 56
CCCSc1cc(N2CCOCC2)nc(-c2ccccc2Cl)n1	none
COc1ccccc1Nc1cc(C)nc(Nc2ccccc2OC)n1	tim10-1 inh 40.3 (no result: SKKanGAS inh) | tim10-1 conf inactive
Cc1cc(Nc2cccc(Cl)c2)nc(NCc2ccccc2)n1	tim10-1 inh 44.8 | tim10-1 conf inactive
COC(=O)C(CC(=O)c1ccc(Br)cc1)n1nc(C)cc1C (stereo not drawn)	none
Cc1cc(C)cc(-n2ncc3c2CCCC3NC(=O)c2csnn2)c1 (stereo not drawn)	tim10-1 inh 41 | tim10-1 conf inactive
CCOC(=O)COc1ccc(/C=C/[N+](=O)[O-])c(OCC(=O)OCC)c1	tim10-1 inh 42.1 | tim10-1 conf 49.5
Clc1cccc(/C=N\Nc2nccs2)c1	tim10-1 inh 47.6 | tim10-1 conf inactive
COc1ccc(S(=O)(=O)N2CCCOC2CNC(=O)C(=O)NCc2ccccn2)cc1 (stereo not drawn)	none
Oc1c(C(Nc2nc3ccccc3s2)c2ccco2)ccc2cccnc12 (stereo not drawn)	SKKanGAS inh 107.4, tim10-1 inh 43.1, PfHsp90 yeast 2 131.0 | tim10-1 conf inactive
Cn1nc(-c2ccccc2)cc1NS(=O)(=O)c1ccc(C#N)cc1	none
COc1cc2ccccc2cc1C(=O)NC(=S)Nc1cccc(C(=O)O)c1	none
CC1CCc2nc(/C(C#N)=C/c3ccncc3)sc2C1 (stereo not drawn)	none (no result: V-ATPase pH)
CCCc1nnc(NC(=O)c2nc(S(=O)(=O)Cc3cccc(C)c3)ncc2Cl)s1	none
CN(C)Cc1c(C(C)(C)O)[nH]c2ccc(C(F)(F)F)cc12	none (no result: SKKanGAS inh)
O=C(N/N=C/C=C/c1ccccc1[N+](=O)[O-])c1cccs1	none
CC1CCC(NC(=O)c2cc(S(=O)(=O)N3CCCCC3)ccc2N2CCOCC2)CC1 (stereo not drawn)	none (no result: SKKanGAS inh, PfHsp90 yeast 2)
COc1ccc(C2NC(=S)NC3=C2CCc2cc(OC)ccc23)cc1 (stereo not drawn)	tim10-1 inh 54 | tim10-1 conf 40
c1ccc2c(CN3CCOCC3)csc2c1	none
CCc1ccc(NC(=O)N(Cc2ccco2)C(C)c2cccs2)cc1 (stereo not drawn)	tim10-1 inh 42 | tim10-1 conf 33
COc1ccccc1-c1ccc(/C=C2/C=C(CC(C)C)OC2=O)o1	tim10-1 inh 42.0 | tim10-1 conf 35.9
CC(=C/c1ccccc1)/C=N/n1c(-c2ccncc2)n[nH]c1=S	tim10-1 inh 40.4 | tim10-1 conf 38.0
CCCC(=O)Nc1cc(-c2nnc(OC)c3ccccc23)ccc1N1CCCCC1	tim10-1 inh 48.8 (no result: PfHsp90 yeast 2, V-ATPase pH) | tim10-1 conf inactive
Cc1ccc(S(=O)(=O)NCc2ccco2)cc1C	none
CCC(=O)Nc1cccc(C(=O)/C=C/c2ccccc2)c1	tim10-1 inh 42.0 (no result: V-ATPase pH) | tim10-1 conf 42.6
CCN(CC)C(=O)c1csc(Nc2ccc(C)cc2)n1	none (no result: SKKanGAS inh, PfHsp90 yeast 2)
C=CCN1C(=O)C(O)(CC(=O)c2ccc(-n3cccc3)cc2)c2ccccc21 (stereo not drawn)	tim10-1 inh 43 | tim10-1 conf 36
Cc1ccc(C2C(C#N)=C(N)N(c3ncn[nH]3)C3=C2C(=O)CC(C)(C)C3)cc1 (stereo not drawn)	none
Cc1cc(=O)oc2cc(Oc3ncccc3[N+](=O)[O-])ccc12	none
O=C1c2cccc3cccc(c23)C(=O)N1CCN1CCN(CC(O)COc2ccc3ccccc3c2)CC1 (stereo not drawn)	tim10-1 inh 71 | tim10-1 conf 62
O=C(O)c1cccc(Nc2nc(-c3ccccc3)nc3ccccc23)c1	none
CCn1c(SCc2c(F)cccc2Cl)nnc1-c1ccco1	tim10-1 inh 49.0 | tim10-1 conf 41.1
C#CCN(C)CC/C=C1\c2ccccc2CSc2ccccc21	tim10-1 inh 44 | tim10-1 conf inactive
COc1ccc(O)c(-c2cn[nH]c2-c2cccs2)c1	none (no result: PfHsp90 yeast 2)
COC(=O)Cn1c(C)nc2ccccc21	none (no result: PfHsp90 yeast 2)
